Measured values from PubChem BioAssay (NCATS).
“And” between values parts separate entries of the source, which are not always exact repeats. Equal entries are not always repeated. Results filed as inconclusive are left out. The source made the active and inactive calls. Unless noted, calls come from the whole dose curve; as a rule, active = well fitted curve in the direction sought with a large enough effect; inconclusive = small, poorly fitted or top-dose-only effect, or another doubt; inactive = no such curve, though single readings can be large; an effect the other way counts as inactive or inconclusive.

What was measured:
[1] = test system: 7G8; assay: qHTS profiling for inhibitors of Plasmodium falciparum proliferation (AID 504749); note: nearly all actives have a fitted effect of over 60% in size; note: potency is the fitted concentration of half-maximal effect; conditions: P. falciparum in erythrocytes, SYBR Green DNA, 72 h; series mostly up to 28.7 µM
Procedure, shortened: (§1)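 Quantitative HTS: compounds pinned into medium, infected erythrocytes added (0.3% parasitemia, 2.5% hematocrit), 72 h culture at 37 C under 5% CO2. Saponin/Triton lysis with SYBR Green I, overnight RT, then fluorescence read.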

[2] = test system: CP252; assay: as above; conditions: P. falciparum in erythrocytes, SYBR Green DNA, 72 h; series mostly up to 28.7 µM
Procedure, shortened: as §1

[3] = test system: CP268; assay: as above; conditions: P. falciparum in erythrocytes, SYBR Green DNA, 72 h; series mostly up to 28.7 µM
Procedure, shortened: as §1

[4] = test system: CP305; assay: as above; conditions: P. falciparum in erythrocytes, SYBR Green DNA, 72 h; series mostly up to 28.7 µM
Procedure, shortened: as §1

[5] = test system: CP315; assay: as above; conditions: P. falciparum in erythrocytes, SYBR Green DNA, 72 h; series mostly up to 28.7 µM
Procedure, shortened: as §1

[6] = test system: CP329; assay: as above; conditions: P. falciparum in erythrocytes, SYBR Green DNA, 72 h; series mostly up to 28.7 µM
Procedure, shortened: as §1

[7] = test system: DIV17; assay: as above; conditions: P. falciparum in erythrocytes, SYBR Green DNA, 72 h; series mostly up to 28.7 µM
Procedure, shortened: as §1

[8] = test system: ECU; assay: as above; conditions: P. falciparum in erythrocytes, SYBR Green DNA, 72 h; series mostly up to 28.7 µM
Procedure, shortened: as §1

[9] = test system: FAB9; assay: as above; conditions: P. falciparum in erythrocytes, SYBR Green DNA, 72 h; series mostly up to 28.7 µM
Procedure, shortened: as §1

[10] = test system: HB3; assay: as above; conditions: P. falciparum in erythrocytes, SYBR Green DNA, 72 h; series mostly up to 28.7 µM
Procedure, shortened: as §1

[11] = test system: P94_40; assay: as above; conditions: P. falciparum in erythrocytes, SYBR Green DNA, 72 h; series mostly up to 28.7 µM
Procedure, shortened: as §1

[12] = test system: PAD; assay: as above; conditions: P. falciparum in erythrocytes, SYBR Green DNA, 72 h; series mostly up to 28.7 µM
Procedure, shortened: as §1

[13] = test system: PC49; assay: as above; conditions: P. falciparum in erythrocytes, SYBR Green DNA, 72 h; series mostly up to 28.7 µM
Procedure, shortened: as §1

[14] = test system: TAB109; assay: as above; conditions: P. falciparum in erythrocytes, SYBR Green DNA, 72 h; series mostly up to 28.7 µM
Procedure, shortened: as §1

[15] = MultiTox-Fluor Cytotoxicity Assay - LYMP1-001 - Live Cells (AID 947);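 note: 0% = DMSO only and full inhibition = tetraoctylammonium bromide control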
[16] = Cell Viability - LYMP2-009 (AID 968);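 note: cells exposed to compound for 24 h at 37 °C; 0% = DMSO alone and the full-kill end = tetraoctylammonium bromide at 92 µM; nearly all actives have a fitted effect of over 55% in size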
[17] = Cell Viability - LYMP2-008 (AID 980);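 note: cells exposed to compound for 24 h at 37 °C; % is set by controls: 0 for no effect and ±100 for the full control effect; nearly all actives have a fitted effect of over 60% in size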
Procedure, shortened: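 Cells seeded at 2500/well and rested 5 hr at 37 C; compounds added over a concentration range and incubated 24 hr at 37 C; CellTiter-Glo added, 30 min at room temperature; luminescence read and AC50 fitted with Hill model.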

[18] = S16 Schwann cell PMP22 intronic element beta-lactamase assay (AID 624044; calls by dose curve; note: nearly all actives have a fitted effect of over 15% in size; note: potency is the fitted concentration of half-maximal effect)
Procedure, shortened: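 Beta-lactamase reporter under a PMP22 intronic regulatory element in stable S16 rat Schwann cells; 24 h compound exposure. 460 nm blue signal normalized between DMSO (0%) and potassium clavulanate, with 535 nm FRET tracking viability; curves classed by r2 and response.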

[19] = target: Glucocorticoid receptor (Homo sapiens) (UniProt P04150); assay: qHTS assay for small molecule agonists of glucocorticoid receptor signaling (AID 588532; active = well fitted curve in the direction sought with a large enough effect in the signal ratio, with a control signal flat; the % refers to the signal ratio;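 note: 100% = dexamethasone at 0.1 µM and 0% = DMSO only wells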); conditions: HeLa MMTV-bla, beta-lactamase ratio, agonist, 18 h; hits give high values; percent of dexamethasone control, DMSO zero
Procedure, shortened: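 Titration series, up to 92 uM, applied to GRE-bla HeLa cells for 18 h at 37 C. Detection by CCF4 FRET substrate after 2 h at RT.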

[20] = qHTS assay for small molecule disruptors of the mitochondrial membrane potential - 1 hr assay (AID 651754; calls by dose curve; note: % is set by controls: 0 for no effect and ±100 for the full control effect; nearly all actives have a fitted effect of over 35% in size)
Procedure, shortened: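 Loss of mitochondrial potential shifts the cationic dye from red mitochondrial aggregates to green cytoplasmic monomers. Cells (HepG2) are treated with compound for 1 hr before a 30 min dye incubation at 37C.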

Chain of Glucocorticoid receptor (Homo sapiens) (P04150 whole entry, looked up): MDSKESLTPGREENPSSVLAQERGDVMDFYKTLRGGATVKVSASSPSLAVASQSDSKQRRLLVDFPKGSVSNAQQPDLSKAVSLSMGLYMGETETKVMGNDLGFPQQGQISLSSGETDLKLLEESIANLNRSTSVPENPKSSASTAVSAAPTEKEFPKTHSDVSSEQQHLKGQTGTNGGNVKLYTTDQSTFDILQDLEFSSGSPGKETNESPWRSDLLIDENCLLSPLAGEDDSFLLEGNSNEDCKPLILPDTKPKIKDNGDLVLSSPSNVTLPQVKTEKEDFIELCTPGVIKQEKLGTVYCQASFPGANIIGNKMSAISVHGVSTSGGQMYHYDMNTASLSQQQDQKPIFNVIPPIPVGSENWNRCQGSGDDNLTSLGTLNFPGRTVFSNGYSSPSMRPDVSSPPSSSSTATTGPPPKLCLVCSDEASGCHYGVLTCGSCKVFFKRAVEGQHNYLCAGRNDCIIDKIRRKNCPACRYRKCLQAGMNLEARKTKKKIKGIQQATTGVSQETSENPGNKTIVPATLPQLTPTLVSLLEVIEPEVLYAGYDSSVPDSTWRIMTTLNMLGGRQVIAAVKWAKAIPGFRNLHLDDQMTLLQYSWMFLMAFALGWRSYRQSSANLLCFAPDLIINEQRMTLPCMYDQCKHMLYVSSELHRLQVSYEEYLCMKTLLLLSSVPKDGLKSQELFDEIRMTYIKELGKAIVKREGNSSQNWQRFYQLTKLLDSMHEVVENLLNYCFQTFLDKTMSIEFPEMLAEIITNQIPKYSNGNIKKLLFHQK

CCN1/C(=C/C=C/C=C/c2sc3ccccc3[n+]2CC)Sc2ccccc21
active: Potency [1] 0.891 µM | Potency [2] 3.98 µM | Potency [3] 12 µM | Potency [4] 10.7 µM | Potency [5] 12 µM | Potency [6] 6.75 µM | Potency [7] 9.53 µM | Potency [8] 4.47 µM | Potency [9] 3.16 µM | Potency [10] 2.24 µM | Potency [11] 3.98 µM | Potency [12] 5.01 µM | Potency [13] 5.62 µM | Potency [14] 3.98 µM

O[C@@H]([C@H](O)[C@@H](O)CBr)[C@@H](O)CBr
inactive: Potency [15] | Potency [16] | Potency [17]

CCC(=O)O[C@@H](OP(=O)(CCCCc1ccccc1)CC(=O)N1C[C@H](C2CCCCC2)C[C@H]1C(=O)O)C(C)C (stereo partly drawn)
active: Potency [1] 12.6 µM
inactive: Potency [2] | Potency [3] | Potency [4] | Potency [5] | Potency [6] | Potency [7] | Potency [8] | Potency [9] | Potency [10] | Potency [11] | Potency [12] | Potency [13] | Potency [14]

CC1CCC(C(C)C)C(OC(=O)c2ccccc2O)C1 (stereo not drawn)
inactive: Potency [18] | Potency [1] | Potency [2] | Potency [3] | Potency [4] | Potency [5] | Potency [6] | Potency [7] | Potency [8] | Potency [9] | Potency [10] | Potency [11] | Potency [12] | Potency [13] | Potency [14]

O=NCc1ccc([N+](=O)[O-])o1
active: Potency [1] 8.91 µM
inactive: Potency [18] | Potency [4] | Potency [5] | Potency [6] | Potency [9] | Potency [13]

Cc1cccc(O)c1
inactive: activation [19] 1.46% and -4.97%

CO/N=C(/C(=O)N[C@@H]1C(=O)N2C(C(=O)O)=CCS[C@H]12)c1csc(N)n1
inactive: Potency [18] | Potency [1] | Potency [2] | Potency [3] | Potency [4] | Potency [5] | Potency [6] | Potency [7] | Potency [8] | Potency [9] | Potency [10] | Potency [11] | Potency [12] | Potency [13] | Potency [14]

O=S(=O)(O)c1ccccc1
inactive: Potency [15] | Potency [16] | Potency [17] | activation [19] -5.18% | Potency [20]

O=C1CCc2ccccc2O1
inactive: Potency [15] | Potency [16] | Potency [17] | activation [19] -2.22% | Potency [20]

Cc1cc(CC(C)CC(C)(C)C)n(O)c(=O)c1 (stereo not drawn)
active: Potency [18] 2.51 µM | Potency [1] 2.82 µM | Potency [2] 2.82 µM | Potency [3] 2.69 µM | Potency [4] 2.39 µM | Potency [5] 3.38 µM | Potency [6] 1.9 µM | Potency [7] 1.51 µM | Potency [8] 2.82 µM | Potency [10] 8.91 µM | Potency [11] 2.82 µM | Potency [12] 2.82 µM | Potency [14] 2.24 µM

CC1(C)S[C@@H]2[C@H](NC(=O)COc3ccccc3)C(=O)N2[C@H]1C(=O)O
inactive: activation [19] 10.3% | Potency [18] | Potency [1] | Potency [2] | Potency [3] | Potency [4] | Potency [5] | Potency [6] | Potency [7] | Potency [8] | Potency [9] | Potency [10] | Potency [11] | Potency [12] | Potency [13] | Potency [14]
